Results on four compounds are retold here after PubChem BioAssay.

Values joined by “and” are separate entries in the source; they are usually repeats but may differ in a detail not shown here. Equal values may be shown once. Active and inactive are the calls of the source.

A short description of assay [1]: binders of probe aFSTL3 on microarray, primary screen, stem cell growth factor project, biochemical, small-molecule microarray, fluorescence 635/667 (AID 1064).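 Also: measures binding of the biotinylated anti-FSTL3 antibody to printed compounds.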 As to conditions: higher = more signal.
Assay [2] in a line: binders from COS7 lysate, DM2A8 probe, primary screen, torsin A project, cell lysate, small-molecule microarray, fluorescence 635/667 (AID 1065). As to conditions: higher = more signal, COS7 lysate expressing mutant human TOR1A.
Assay [3] is described as follows: binders of probe aFGF2 on microarray, primary screen, stem cell growth factor project, biochemical, small-molecule microarray, fluorescence 635/667 (AID 1067).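 Also: measures binding of biotinylated aFGF2 protein to printed compounds on slides; z-score merges feature fluorescence and signal-to-noise across triplicate slides.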 To be noted: higher = more signal.
Assay [4] can be described thus: binders of probe aFGF10 on microarray, primary screen, stem cell growth factor project, biochemical, small-molecule microarray, fluorescence 635/667 (AID 1071).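 Also: score merges 667 nm spot intensity and signal to noise from triplicate slides.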 To be noted: higher = more signal.
The target of assay [5] is Neurogenic locus notch homolog protein 2 (Homo sapiens) (UniProt Q04721). In words: Notch2 binders on small-molecule microarrays, primary screen, biochemical, small-molecule microarray, 635 nm fluorescence, stem cell growth factors (AID 1073). As to conditions: Notch2 binding, higher = more signal.
Assay [6] addresses Pro-neuregulin-1, membrane-bound isoform (Homo sapiens) (UniProt Q02297). In words: NRG1 binders on small-molecule microarrays, primary screen, psychiatric disease protein project, biochemical, small-molecule microarray, fluorescence 635/667 (AID 1075).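 Also: score combines 667 nm spot fluorescence with signal to noise.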 To be noted: NRG1 binding, 635 nm fluorescence, higher = more signal.
The test system of assay [7] is Neuregulin-1 EGF-like domain. In words: binders of neuregulin-1 EGF-like domain, primary screen, biochemical, small-molecule microarray, 635 nm fluorescence (AID 1081).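 Also: binding of the protein to compounds printed on small-molecule microarray slides.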 As to conditions: small-molecule microarray binding, higher = more signal.
The nature of assay [8]: FRG1 promoter luciferase signal modulators, primary screen, FRG1 inhibition for FSHD, cell-based, C2C12 myotubes, firefly/Renilla luciferase, luminescence (AID 1084). To be noted: higher = more signal, called active from +8 up or from −8 down.
Assay [9] is described as follows: binders of probe aFST on microarray, primary screen, stem cell growth factor project, biochemical, small-molecule microarray, fluorescence 635/667 (AID 1086).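 Also: score merges 667 nm fluorescence with signal-to-noise of each printed compound spot.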 To be noted: higher = more signal.
The nature of assay [10]: binders of probe aHhip on microarray, primary screen, stem cell growth factor project, biochemical, small-molecule microarray, fluorescence 635/667 (AID 1087).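 Also: score merges spot fluorescence at 667nm with spot signal to noise ratio.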 As to conditions: higher = more signal.
Assay [11] concerns PRMT1 (protein arginine N-methyltransferase 1). In words: PRMT1 binders on small-molecule microarrays, primary screen, biochemical, small-molecule microarray, 635 nm fluorescence (AID 1088).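 Also: binding of Prmt1 protein to compounds spotted on small-molecule microarray slides.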 To be noted: small-molecule microarray binding, higher = more signal.
Assay [12] is described as follows: yeast growth modulation, basal conditions, primary screen, YJM789 clinical isolate, OD600, 24 h (AID 1089).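 Also: growth of clinical yeast isolate S. cerevisiae YJM 789 seeded 1000 cells per well; test concentration not given here.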 To be noted: S. cerevisiae YJM789 growth, higher = more signal, called active from +8 up or from −8 down.
Assay [13] can be described thus: fission yeast growth modulation, primary screen, strain 972, OD600, 24 h, no modulator (AID 1090).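 Also: basal condition with compound alone and no growth modifier present; test concentration not given here.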 As to conditions: S. pombe 972 growth, higher = more signal, called active from +8 up or from −8 down.
Assay [14] can be described thus: S. cerevisiae growth modulation with rapamycin, primary screen, strain BY4716, OD600, 96 h (AID 1091). Also: test concentration not given here. As to conditions: higher = more signal, called active from +8 up or from −8 down.
In assay [15] the target is Torsin-1A-interacting protein 2 (Homo sapiens) (UniProt Q8NFQ8). In words: LULL1 binders on small-molecule microarray, primary screen, cell lysate, human LULL1 lysate, 635/667 nm fluorescence (AID 1092).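 Also: probe is lysate of COS7 cells overexpressing human LULL1; score merges per-feature 667 nm fluorescence with signal-to-noise.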 As to conditions: hLULL1 lysate binding, 635 nm fluorescence, higher = more signal.
Sequence of Torsin-1A-interacting protein 2 (Homo sapiens) (Q8NFQ8 whole entry, looked up): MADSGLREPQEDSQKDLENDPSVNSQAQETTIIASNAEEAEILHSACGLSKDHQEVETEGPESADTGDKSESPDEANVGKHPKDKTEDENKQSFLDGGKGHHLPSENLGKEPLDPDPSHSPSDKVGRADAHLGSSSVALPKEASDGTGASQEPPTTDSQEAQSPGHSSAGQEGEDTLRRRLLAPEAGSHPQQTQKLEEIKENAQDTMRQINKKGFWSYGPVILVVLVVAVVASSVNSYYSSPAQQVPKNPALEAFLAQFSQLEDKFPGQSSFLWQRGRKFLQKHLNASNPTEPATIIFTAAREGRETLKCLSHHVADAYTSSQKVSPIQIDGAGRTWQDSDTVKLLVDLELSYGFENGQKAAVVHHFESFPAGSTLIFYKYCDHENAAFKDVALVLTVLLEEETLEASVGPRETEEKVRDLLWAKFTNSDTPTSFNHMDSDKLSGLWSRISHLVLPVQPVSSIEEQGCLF
The nature of assay [16]: E. coli growth modulation, two-sided OD650, primary screen, E. coli filamentation project, strain DRC41, 24 h (AID 1093).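 Also: MC1000 strain lacking acrAB efflux and sulA so SOS filamentation is blocked; test concentration not given here.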 To be noted: OD650, 24 h, higher = more signal, called active from +8 up or from −8 down.
Assay [17] is described as follows: small-molecule microarray binders of probe aLefty2, primary screen, biochemical, biotinylated probe, 635/667 nm fluorescence (AID 1094).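 Also: score merges spot fluorescence near 667 nm with spot signal-to-noise ratio.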 As to conditions: higher = more signal.
Assay [18] concerns Noggin (protein binding on small-molecule microarray). In words: Noggin binders on small-molecule microarray, primary screen, biochemical, 635/667 nm fluorescence (AID 1095).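 Also: score merges 667 nm feature fluorescence with signal to noise over triplicate slides.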 To be noted: 635 nm fluorescence, higher = more signal.
Assay [19] deals with Neurogenic locus notch homolog protein 3 (Homo sapiens) (UniProt Q9UM47). In words: NOTCH3 binders on small-molecule microarray, primary screen, biochemical, 635/667 nm fluorescence (AID 1096). To be noted: NOTCH3 binding, 635 nm fluorescence, higher = more signal.
Sequence of Neurogenic locus notch homolog protein 3 (Homo sapiens) (Q9UM47 whole entry, looked up): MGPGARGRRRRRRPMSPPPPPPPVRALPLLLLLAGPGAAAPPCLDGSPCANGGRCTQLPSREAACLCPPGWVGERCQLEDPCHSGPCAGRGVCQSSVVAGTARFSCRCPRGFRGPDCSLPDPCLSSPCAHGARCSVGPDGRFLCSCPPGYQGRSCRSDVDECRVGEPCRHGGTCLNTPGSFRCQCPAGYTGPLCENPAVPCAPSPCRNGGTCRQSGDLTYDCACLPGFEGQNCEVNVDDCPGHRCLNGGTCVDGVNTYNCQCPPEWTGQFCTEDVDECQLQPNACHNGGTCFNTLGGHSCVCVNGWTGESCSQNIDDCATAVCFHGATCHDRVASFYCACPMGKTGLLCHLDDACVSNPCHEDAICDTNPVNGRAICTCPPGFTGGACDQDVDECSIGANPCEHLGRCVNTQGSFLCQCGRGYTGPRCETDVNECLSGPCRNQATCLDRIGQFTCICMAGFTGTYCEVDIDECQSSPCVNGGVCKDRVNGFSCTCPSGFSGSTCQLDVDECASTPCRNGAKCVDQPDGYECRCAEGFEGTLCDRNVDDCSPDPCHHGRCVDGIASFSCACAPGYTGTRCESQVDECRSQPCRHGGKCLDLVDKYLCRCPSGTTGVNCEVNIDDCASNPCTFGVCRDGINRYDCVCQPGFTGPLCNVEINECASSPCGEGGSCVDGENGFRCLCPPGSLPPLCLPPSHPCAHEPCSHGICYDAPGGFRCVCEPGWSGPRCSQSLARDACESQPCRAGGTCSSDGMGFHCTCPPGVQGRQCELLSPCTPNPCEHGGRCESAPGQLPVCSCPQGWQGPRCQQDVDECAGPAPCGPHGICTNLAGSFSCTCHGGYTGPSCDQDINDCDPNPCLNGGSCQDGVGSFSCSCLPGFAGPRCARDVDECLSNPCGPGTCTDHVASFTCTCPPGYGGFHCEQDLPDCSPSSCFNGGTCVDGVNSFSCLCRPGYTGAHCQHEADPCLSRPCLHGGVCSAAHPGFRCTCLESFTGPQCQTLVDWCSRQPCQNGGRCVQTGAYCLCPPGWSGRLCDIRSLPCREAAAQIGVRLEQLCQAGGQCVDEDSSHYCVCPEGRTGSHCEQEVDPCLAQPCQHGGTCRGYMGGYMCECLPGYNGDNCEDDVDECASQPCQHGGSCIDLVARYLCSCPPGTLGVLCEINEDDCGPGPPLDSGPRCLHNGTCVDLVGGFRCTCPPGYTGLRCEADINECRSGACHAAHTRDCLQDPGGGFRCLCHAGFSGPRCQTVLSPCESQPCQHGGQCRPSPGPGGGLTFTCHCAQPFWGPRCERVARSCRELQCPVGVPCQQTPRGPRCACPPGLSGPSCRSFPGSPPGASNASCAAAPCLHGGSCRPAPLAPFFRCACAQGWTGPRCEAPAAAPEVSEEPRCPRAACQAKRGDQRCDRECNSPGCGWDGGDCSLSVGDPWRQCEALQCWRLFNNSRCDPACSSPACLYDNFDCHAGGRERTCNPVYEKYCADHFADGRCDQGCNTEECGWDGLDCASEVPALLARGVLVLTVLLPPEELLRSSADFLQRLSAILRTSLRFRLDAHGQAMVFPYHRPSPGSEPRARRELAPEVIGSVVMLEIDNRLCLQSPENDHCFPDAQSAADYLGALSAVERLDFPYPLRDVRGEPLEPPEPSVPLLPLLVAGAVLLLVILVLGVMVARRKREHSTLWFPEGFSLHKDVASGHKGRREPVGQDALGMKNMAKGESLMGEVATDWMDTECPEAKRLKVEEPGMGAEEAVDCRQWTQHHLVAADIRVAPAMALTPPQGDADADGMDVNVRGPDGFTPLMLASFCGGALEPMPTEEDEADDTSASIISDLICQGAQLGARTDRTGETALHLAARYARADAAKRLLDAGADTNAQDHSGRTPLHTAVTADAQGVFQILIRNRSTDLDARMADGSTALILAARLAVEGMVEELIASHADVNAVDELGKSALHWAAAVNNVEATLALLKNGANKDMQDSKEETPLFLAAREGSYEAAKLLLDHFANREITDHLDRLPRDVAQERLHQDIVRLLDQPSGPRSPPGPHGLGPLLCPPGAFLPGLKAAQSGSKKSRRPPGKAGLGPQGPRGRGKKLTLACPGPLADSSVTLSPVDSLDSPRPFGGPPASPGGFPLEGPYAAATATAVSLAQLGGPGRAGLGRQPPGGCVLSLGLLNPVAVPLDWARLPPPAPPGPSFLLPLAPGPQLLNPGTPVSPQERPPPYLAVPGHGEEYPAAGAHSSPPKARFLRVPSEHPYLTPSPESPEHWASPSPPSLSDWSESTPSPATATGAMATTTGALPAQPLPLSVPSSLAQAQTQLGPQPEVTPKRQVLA
The nature of assay [20]: small-molecule microarray binders of probe aEGFR, primary screen, biochemical, biotinylated probe, 635/667 nm fluorescence (AID 1097).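 Also: probe is a biotinylated anti-EGFR antibody binding compounds printed on slides; score combines fluorescence near 667 nm and signal to noise of each spot.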 To be noted: higher = more signal.

Sequence of Pro-neuregulin-1, membrane-bound isoform (Homo sapiens) (Q02297 whole entry, looked up, the tested form may be a part, canonical isoform): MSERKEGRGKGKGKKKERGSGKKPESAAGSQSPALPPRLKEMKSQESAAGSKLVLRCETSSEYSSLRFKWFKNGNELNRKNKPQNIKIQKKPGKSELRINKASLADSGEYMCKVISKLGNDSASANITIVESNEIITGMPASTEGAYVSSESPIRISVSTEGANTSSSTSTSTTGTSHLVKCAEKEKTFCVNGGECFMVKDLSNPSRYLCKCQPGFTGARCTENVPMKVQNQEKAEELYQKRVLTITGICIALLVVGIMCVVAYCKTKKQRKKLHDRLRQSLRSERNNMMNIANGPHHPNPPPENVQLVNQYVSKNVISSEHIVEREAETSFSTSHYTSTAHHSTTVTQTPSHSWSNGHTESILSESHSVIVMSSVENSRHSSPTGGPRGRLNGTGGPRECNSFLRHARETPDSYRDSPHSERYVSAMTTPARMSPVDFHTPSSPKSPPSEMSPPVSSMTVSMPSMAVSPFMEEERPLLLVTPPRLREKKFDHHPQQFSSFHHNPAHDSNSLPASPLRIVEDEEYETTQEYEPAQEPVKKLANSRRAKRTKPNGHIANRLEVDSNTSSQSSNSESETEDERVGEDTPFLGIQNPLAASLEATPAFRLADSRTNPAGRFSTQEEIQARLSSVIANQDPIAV

In the case of `CCOC(=O)C[C@H]1[C@H](OC(=O)c2ccccc2-c2ccccc2)[C@@H](NC(=O)c2ccccc2)c2cc(OCCCO)ccc2N1C(=O)c1ccc2ccccc2n1`, the composite z-score in [1] was -0.0767 and -0.127; in assay [2], 0.455 and 0.0871; in [3] it was 0.0047 and -0.094; in assay [4], 0.507 and 0.191; in assay [5], 0.708 and 0.964; in assay [6], -0.106 and 0.749. Further, the composite z-score in assay [7] was 0.738 and 0.565; in assay [9], 0.214 and 0.306; in assay [10] it was 0.347 and -0.0994; in assay [11], -0.0222 and 1.19; in [15], 0.549 and 1.01; in assay [17], -0.0437 and 0.0212. Also, the composite z-score in [18] was 0.357 and 0.843; in assay [19], 0.481 and 0.737; in [20] it was 0.0323 and -0.0815. Further, the z-score in assay [8] is -0.129 (inactive) and -0.113 (inactive); in assay [12], -0.0469 (inactive) and -0.78 (inactive); in assay [13], -0.19 (inactive) and 0.209 (inactive); in assay [14], -0.0952 (inactive) and 0.0526 (inactive); in assay [16], 1.02 (inactive) and -0.728 (inactive).
For the compound `C[C@@H]1CC[C@H]2C(=O)O[C@H](CN=[N+]=[N-])CN2[C@H]1c1ccc(Br)cc1`, the composite z-score in assay [1] was -0.0927 and -0.0564; in assay [2] it was 0.622 and 0.269; in [3], -0.158 and -0.187; in assay [4], -0.12 and -0.336; in assay [5] it was -0.321 and -0.635; in [6] it was -0.198 and 0.292. For the same compound, the composite z-score in assay [7] was -0.238 and -0.279; in assay [9], 0.3 and -0.405; in assay [10], -0.0657 and -0.0618; in [11], 0.692 and 0.323; in assay [15], 0.359 and -0.0523; in assay [17], -0.245 and -0.0174. The composite z-score is 0.366 and 0.115 in assay [18]; -0.105 and -1.06 in assay [19]; 0.0172 and -0.252 in assay [20]. The z-score in [8] was -0.492 (inactive) and -0.161 (inactive); in [12], -0.471 (inactive) and 0.113 (inactive); in assay [13], -16.7 (active) and -14.3 (active); in assay [14], -2.15 (inactive) and -0.441 (inactive); in assay [16], -0.548 (inactive) and 0.433 (inactive).
Regarding `O=C(NN=C1C[C@@H](O)[C@@H](O)[C@@H]2[C@@H]3C(=O)N(Cc4ccc5c(c4)OCO5)C(=O)[C@@H]3CC[C@H]12)OCc1ccccc1`, the composite z-score is -0.196 in assay [1]; 1.64 in [2]; -0.025 in assay [3]; -0.348 in [4]; 0.64 in [5]; -1.21 in [6]. In addition, the composite z-score was -1.43 in [7]; 0.965 in assay [9]; -0.387 in assay [10]; 1.15 in assay [11]; -0.815 in assay [15]; -0.0047 in assay [17]. Further, the composite z-score is 0.707 in assay [18], -0.0259 in assay [19] and -0.0828 in assay [20]. Besides, the z-score in assay [8] was -0.0282 (inactive); in assay [12] it was 0.48 (inactive); in [13], -0.157 (inactive); in assay [14], 0.191 (inactive); in [16], 1.01 (inactive).
On to `C=CCN(CCCCC)C(=O)C(c1cccs1)N(CCOCCO)C(=O)/C=C\C(=O)O` (stereo not given), for which the composite z-score in [1] was -0.192 and 0.0796; in assay [2] it was 0.185 and -1.07; in assay [3], -0.157 and -0.113; in assay [4] it was -1.26 and -0.317; in assay [5], -1.84 and -1.41; in [6], -0.661 and -0.969. Moreover, the composite z-score in [7] is -0.196 and -0.609; in assay [9], -1.48 and -0.675; in assay [10], -0.0922 and -0.41; in assay [11], -0.718 and -0.737; in assay [15], -0.93 and -0.573; in assay [17], -0.0977 and -0.0831. The composite z-score was -1.24 and -1.19 in [18]; -1.09 and -1.06 in assay [19]; -0.231 and -0.324 in assay [20]. The z-score in [8] is 0.874 (inactive) and 1.45 (inactive); in [12], -1.32 (inactive) and -1.53 (inactive); in [13] it was -0.464 (inactive) and -0.606 (inactive); in [14] it was -0.289 (inactive) and -0.433 (inactive); in assay [16] it was 0.986 (inactive) and 1.18 (inactive).
